The nature of test [1]: yeast TOR pathway RPL19A-GFP modulators, primary screen, cell-based, S. cerevisiae, multiplex flow cytometry (AID 1862; in the data active = percent of DMSO control GFP below about 86%;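 note: lower values mimic rapamycin by blocking the RPL19A rise seen in DMSO cells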). The conditions noted are these: S. cerevisiae RPL19A-GFP strain, flow cytometry fluorescence, 3 h; at 10 µM; stronger effect = lower value.
Test [2] is described as follows: modulators of MEP2-GFP levels in yeast, primary screen, S. cerevisiae, multiplex flow cytometry (AID 1867).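 Note: median GFP channel fluorescence of barcode-gated MEP2-GFP cells measured by flow cytometry.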 The settings on record: S. cerevisiae MEP2-GFP strain, 3 h, at 10 µM, stronger effect = higher value, 100% means same as DMSO wells. On the technique in general: Flow cytometry measures light scatter and fluorescence of single cells or particles in a stream.
Test [3] is described as follows: modulators of CIT2-GFP expression in yeast, primary screen, S. cerevisiae, GFP fusion, multiplex flow cytometry (AID 1870;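 active = percent response above a set limit, the screen-wide mean plus 3 SD, cut at about 130% in these data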;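 note: barcoded CIT2-GFP strain pooled with four other GFP strains with rapamycin as positive control; median GFP fluorescence per well over plate mean of DMSO wells so 100% = DMSO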). The settings on record: 3 h, at 10 µM, stronger effect = higher value.
The nature of test [4]: modulators of LAP4-GFP expression in yeast, primary screen, S. cerevisiae, multiplex flow cytometry (AID 1873;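 active = GFP signal, as percent of the solvent control, above the screen mean plus 3 SD, about 149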). The conditions noted are these: 3 h, at 10 µM, stronger effect = higher value.
The nature of test [5]: modulators of AGP1-GFP expression in yeast TOR pathway, primary screen, cell-based, multiplex flow cytometry, S. cerevisiae (AID 1887;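 active = GFP signal above the screen-wide mean plus 3 SD, that is over about 124.5% of the solvent control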;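 note: AGP1-GFP fusion strain of S. cerevisiae within a five-strain barcoded multiplex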). The conditions noted are these: 3 h, at 10 µM, stronger effect = higher value.
A short description of test [6]: inhibitors of CD8+ T cell-vesicle binding, pilot screen, LFA-1/ICAM-1 modulator project, MLPCN validation set, flow cytometry (AID 2523;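 active = response below a set limit, under 55% cells CD8-positive and vesicle-bound, and CD8 cells' 90th-percentile brightness under 279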;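 for vesicle binding response: mean PE anti-B7-1 fluorescence of CD8+ cells relative to row control; 100% = QL9-loaded vesicles with DMSO vehicle in the same plate row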). The conditions noted are these: 2C mouse CD8+ T cells, at 7 µM, stronger effect = lower value; double positive events: measured here: CD8+/vesicle+ event percentage.
For test [7], the target named is Integrin beta-1 (Homo sapiens) + Integrin alpha-4 (Homo sapiens) (UniProt P13612+P05556). Kind of test: inhibition of HUTS-21 binding to VLA-4, pilot screen, VLA-4 allosteric modulator project, U937 cells, HUTS-21 mAb, flow cytometry, validation set (AID 2674;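 active = inhibition above 50%, about 3 SD of the validation set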;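 note: antibody binding induced by the VLA-4 ligand LDV present at three times its Kd; 0% = LDV ligand with antibody and no compound and 100% = antibody without LDV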). The settings on record: HUTS-21 LIBS mAb binding, at 6.7 µM, stronger effect = higher value, binding induced by LDV ligand.
Chain of Integrin beta-1 (Homo sapiens) + Integrin alpha-4 (Homo sapiens) (P05556 whole entry, looked up): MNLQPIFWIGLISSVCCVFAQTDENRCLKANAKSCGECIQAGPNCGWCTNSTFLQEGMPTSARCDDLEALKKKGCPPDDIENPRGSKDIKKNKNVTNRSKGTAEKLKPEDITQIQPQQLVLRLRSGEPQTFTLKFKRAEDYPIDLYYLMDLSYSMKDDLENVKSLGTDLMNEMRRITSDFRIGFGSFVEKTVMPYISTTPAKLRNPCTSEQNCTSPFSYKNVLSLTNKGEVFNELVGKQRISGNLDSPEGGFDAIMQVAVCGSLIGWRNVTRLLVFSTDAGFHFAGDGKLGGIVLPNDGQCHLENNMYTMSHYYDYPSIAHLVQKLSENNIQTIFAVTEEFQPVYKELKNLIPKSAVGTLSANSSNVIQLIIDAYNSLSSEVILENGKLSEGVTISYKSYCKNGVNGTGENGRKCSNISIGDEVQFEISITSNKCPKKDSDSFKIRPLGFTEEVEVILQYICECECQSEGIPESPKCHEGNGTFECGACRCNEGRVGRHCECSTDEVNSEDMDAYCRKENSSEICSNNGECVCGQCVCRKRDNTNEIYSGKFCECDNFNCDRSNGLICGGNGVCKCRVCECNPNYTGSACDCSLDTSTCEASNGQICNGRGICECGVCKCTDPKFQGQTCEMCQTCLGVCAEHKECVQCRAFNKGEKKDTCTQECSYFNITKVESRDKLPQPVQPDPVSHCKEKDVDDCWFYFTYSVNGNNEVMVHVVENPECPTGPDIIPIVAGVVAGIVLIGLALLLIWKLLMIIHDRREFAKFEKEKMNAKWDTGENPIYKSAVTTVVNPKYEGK
Chain of Integrin beta-1 (Homo sapiens) + Integrin alpha-4 (Homo sapiens) (P13612 whole entry, looked up): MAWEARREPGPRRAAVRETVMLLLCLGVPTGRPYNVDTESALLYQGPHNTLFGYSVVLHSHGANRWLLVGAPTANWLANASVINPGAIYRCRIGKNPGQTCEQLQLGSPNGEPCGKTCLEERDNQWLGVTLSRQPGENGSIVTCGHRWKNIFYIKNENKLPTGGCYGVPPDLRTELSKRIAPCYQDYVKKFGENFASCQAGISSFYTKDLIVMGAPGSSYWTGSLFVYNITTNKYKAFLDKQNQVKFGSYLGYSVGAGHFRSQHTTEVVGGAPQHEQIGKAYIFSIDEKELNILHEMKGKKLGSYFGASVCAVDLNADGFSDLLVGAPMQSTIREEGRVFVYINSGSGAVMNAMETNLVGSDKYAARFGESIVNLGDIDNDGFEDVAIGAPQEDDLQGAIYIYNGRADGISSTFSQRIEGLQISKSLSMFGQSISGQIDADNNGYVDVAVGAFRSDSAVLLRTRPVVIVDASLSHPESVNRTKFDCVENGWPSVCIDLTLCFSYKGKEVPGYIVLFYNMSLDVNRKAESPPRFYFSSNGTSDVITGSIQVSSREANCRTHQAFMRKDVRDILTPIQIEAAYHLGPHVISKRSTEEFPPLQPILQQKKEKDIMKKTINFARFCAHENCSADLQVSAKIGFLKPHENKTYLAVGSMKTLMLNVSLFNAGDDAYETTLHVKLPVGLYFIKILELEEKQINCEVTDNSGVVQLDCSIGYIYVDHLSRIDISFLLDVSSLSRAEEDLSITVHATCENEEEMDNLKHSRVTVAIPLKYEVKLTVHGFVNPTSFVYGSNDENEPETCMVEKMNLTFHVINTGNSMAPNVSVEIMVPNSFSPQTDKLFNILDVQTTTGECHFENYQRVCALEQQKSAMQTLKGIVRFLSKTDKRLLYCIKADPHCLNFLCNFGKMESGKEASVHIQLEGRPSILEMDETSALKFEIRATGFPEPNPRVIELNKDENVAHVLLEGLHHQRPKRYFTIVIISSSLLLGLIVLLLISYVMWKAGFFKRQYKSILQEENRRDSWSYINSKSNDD

Test [8] in a line: superoxide lowering in aged yeast cells, pilot screen, validation compound set (AID 2706;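 active = superoxide response below 65% of plate, a cut near 3 SD across the whole screen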;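 note: yeast exposed to compound for one week at 30 degrees C before staining; 100% = mean of all compound wells on the same plate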). The conditions noted are these: S. cerevisiae aging, superoxide DHE fluorescence; at 10 µM, stronger effect = lower value.
Test [9] concerns the target Beta-adrenergic receptor kinase 1 (Homo sapiens) (UniProt P25098). Briefly: GRK2 binders displacing RNA aptamer, biochemical, validation, human GRK2, bead flow cytometry (AID 488806;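 active = aptamer binding inhibition above 30%, about 3 SD of noise from non-fluorescent compounds; inactive = inhibition at or below 30%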). The conditions noted are these: bead-bound GRK2, FAM-aptamer displacement, at 10 µM, stronger effect = higher value.
In test [10] the target is AP-2 complex subunit beta (Homo sapiens) (UniProt P63010). Kind of test: inhibitors of arrestin peptide binding to AP2, pilot screen, biochemical, validation set, GST-AP2 beads, flow cytometry (AID 504541;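 active = inhibition above 54%, about 3 SD of non-fluorescent compounds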;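 note: AP2 carries R879A mutation and is captured from E. coli lysate; bead-bound FITC arrestin peptide fluorescence measuring arrestin peptide binding to AP2; 0% = DMSO wells and 100% = excess unlabeled arrestin peptide control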). The conditions noted are these: FITC arrestin peptide, at 10 µM, stronger effect = higher value, AP2 beta2 appendage fragment, R879A mutant.
Chain of AP-2 complex subunit beta (Homo sapiens) (P63010 whole entry, looked up, the tested form may be a part, one chain of several): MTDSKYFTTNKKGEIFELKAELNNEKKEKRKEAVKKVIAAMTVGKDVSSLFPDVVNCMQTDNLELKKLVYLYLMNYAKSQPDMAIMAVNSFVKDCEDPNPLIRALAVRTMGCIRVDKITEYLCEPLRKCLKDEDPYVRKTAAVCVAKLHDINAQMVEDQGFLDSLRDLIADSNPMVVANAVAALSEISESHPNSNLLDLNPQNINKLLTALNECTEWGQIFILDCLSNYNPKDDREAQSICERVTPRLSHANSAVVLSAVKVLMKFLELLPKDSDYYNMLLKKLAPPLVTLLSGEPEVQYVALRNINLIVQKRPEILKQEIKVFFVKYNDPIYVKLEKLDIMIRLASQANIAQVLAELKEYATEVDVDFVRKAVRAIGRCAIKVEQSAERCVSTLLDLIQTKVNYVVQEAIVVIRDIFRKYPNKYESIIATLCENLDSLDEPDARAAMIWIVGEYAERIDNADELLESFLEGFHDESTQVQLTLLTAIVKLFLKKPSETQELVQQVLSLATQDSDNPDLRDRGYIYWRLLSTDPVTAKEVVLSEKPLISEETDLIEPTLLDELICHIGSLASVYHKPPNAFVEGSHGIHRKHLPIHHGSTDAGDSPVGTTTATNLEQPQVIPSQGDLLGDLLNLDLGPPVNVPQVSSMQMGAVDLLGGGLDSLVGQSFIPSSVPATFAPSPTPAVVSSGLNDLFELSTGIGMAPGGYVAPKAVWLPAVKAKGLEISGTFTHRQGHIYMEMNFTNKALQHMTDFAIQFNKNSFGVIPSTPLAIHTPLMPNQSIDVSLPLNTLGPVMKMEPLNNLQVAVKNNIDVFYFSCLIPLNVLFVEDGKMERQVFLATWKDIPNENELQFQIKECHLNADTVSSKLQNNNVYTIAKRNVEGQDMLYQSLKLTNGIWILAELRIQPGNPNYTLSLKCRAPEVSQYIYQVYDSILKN
Test [11] is described as follows: yeast V-ATPase proton transport modulators, S. cerevisiae, pHLuorin, HTS validation (AID 504600; in the data active = response above about 15%;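 note: plate controls were DMSO for no effect and reference compound for full effect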). The settings on record: S. cerevisiae pHLuorin cytosolic pH, at 10 µM, stronger effect = higher value.
The subject of test [12] is anti-desmoglein-3 scFv antibody binding to human DSG3. Kind of test: inhibitors of anti-DSG3 scFv binding to DSG3, pilot screen, biochemical, validation compound set, bead-based, flow cytometry (AID 588368;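 active = binding below the plate cutoff, the plate median minus 3 SD, with a reading above zero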;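 note: signal is the median channel fluorescence of bead-bound GFP antibody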). The settings on record: Protein G beads, DSG3-Fc, scFv-GFP binding, at 10 µM, stronger effect = lower value.
Test [13] in a line: inhibitors of fungal efflux pumps CDR1, CDR2, MDR1, pilot screen, validation compound set, multiplex, phenotypic (AID 588506;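 active = efflux inhibition above 0.42, the validation set average plus 4 SD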;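 note: Nile Red retained in cells so higher fluorescence means more efflux inhibition; 0 = negative control wells and 1 = enniatin B 25 µM full block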). The conditions noted are these: S. cerevisiae pump-expressing triplex, Nile Red efflux flow cytometry; at 10 µM; stronger effect = higher value; the pumps come from Candida albicans.
For test [14], the target named is ATP-binding cassette sub-family B member 6 (Homo sapiens) (UniProt Q9NP58). Briefly: ABCB6 transporter inhibitors, pilot screen, K562-ABCB6 cells, flow cytometry, validation set (AID 588550;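 active = inhibition above the screen-wide mean plus 3 SD, about 51%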;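 note: 0% = DMSO wells and 100% = benzethonium chloride 70 µM positive control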). The settings on record: K562-ABCB6 porphyrin accumulation, 1 h, at 10 µM, stronger effect = higher value.
Chain of ATP-binding cassette sub-family B member 6 (Homo sapiens) (Q9NP58 whole entry, looked up): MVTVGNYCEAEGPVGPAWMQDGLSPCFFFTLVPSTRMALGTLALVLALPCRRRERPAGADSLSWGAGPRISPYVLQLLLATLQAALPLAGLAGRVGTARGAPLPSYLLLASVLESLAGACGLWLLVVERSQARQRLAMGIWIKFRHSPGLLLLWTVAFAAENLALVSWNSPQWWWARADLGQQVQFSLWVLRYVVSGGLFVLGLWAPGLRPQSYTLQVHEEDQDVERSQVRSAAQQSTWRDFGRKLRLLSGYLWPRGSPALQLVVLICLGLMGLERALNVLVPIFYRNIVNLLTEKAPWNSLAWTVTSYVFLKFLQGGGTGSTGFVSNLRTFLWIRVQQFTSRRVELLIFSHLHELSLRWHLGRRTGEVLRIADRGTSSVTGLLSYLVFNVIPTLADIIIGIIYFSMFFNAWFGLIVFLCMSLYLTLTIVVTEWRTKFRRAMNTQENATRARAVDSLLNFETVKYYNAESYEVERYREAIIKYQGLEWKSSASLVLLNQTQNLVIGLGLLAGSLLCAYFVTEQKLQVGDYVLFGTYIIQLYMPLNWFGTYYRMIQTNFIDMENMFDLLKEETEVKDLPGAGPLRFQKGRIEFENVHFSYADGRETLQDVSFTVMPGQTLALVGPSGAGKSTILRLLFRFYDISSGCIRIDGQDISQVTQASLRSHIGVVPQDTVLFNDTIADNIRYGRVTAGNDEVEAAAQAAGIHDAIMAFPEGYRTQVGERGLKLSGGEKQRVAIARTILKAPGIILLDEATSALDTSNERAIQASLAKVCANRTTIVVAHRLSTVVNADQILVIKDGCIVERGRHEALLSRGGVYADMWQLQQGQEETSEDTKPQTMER
Test [15] in a line: promoters of myeloid differentiation in arrested cells, primary screen, cell-based, GFP/MAC1 double positive, flow cytometry, validation set (AID 588685;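 active = differentiation response of at least 50%, scaled between solvent and reference control, from cells with both markers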;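 note: compound exposure lasts four days before antibody staining and flow analysis; 0% = DMSO wells and 100% = 5 µM fulvestrant positive control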). The conditions noted are these: ER-HoxA9 marrow cells, stronger effect = higher value, normalized: vehicle 0, fulvestrant 100.

SMILES strings stand for the structures. Records with an inconclusive call do not appear. The source made the active and inactive calls.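 Rule for the calls, unless noted: active = GFP response, as percent of the DMSO control, above the screen-wide mean plus 3 SD, about 139; inconclusive = no response measured because the compound's own fluorescence interfered; inactive = the rest.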

Chain of Beta-adrenergic receptor kinase 1 (Homo sapiens) (P25098 whole entry, looked up): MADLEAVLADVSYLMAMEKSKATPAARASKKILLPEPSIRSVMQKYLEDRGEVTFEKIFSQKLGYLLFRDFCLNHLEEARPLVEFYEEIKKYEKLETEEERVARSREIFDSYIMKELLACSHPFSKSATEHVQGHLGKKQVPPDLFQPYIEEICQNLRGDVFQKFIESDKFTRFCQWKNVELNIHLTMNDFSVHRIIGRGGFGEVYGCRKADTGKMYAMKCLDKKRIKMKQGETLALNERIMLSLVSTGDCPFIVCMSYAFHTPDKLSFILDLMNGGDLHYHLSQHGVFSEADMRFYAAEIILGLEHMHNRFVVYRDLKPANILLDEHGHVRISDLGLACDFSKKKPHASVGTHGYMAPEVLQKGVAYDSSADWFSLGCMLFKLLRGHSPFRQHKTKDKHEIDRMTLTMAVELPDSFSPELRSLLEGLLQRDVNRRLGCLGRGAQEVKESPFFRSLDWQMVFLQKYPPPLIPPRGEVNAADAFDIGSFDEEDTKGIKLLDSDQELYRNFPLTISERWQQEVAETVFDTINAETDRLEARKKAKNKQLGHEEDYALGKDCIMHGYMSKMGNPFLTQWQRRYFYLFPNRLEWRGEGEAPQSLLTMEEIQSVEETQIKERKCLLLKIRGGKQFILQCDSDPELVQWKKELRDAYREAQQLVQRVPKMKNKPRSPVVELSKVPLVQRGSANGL

For orientation: inhibition means the drop in the measured response relative to a control, in per cent. On to `CC(=O)Nc1ccc(OS(=O)(=O)c2c(C)cc(C)cc2C)cc1`, for which the percent of DMSO control GFP in test [1] is 99% (inactive). The GFP response vs DMSO in test [2] is 92.8% (inactive); in [4], 96.4% (inactive). For the same molecule, the percent response of DMSO control in test [3] is 98.8% (inactive). For the same molecule, the GFP response, % of DMSO in test [5] is 86.7% (inactive). The molecule further displayed a double positive events in test [6] of 47.1%. The vesicle binding response in test [6] was 166% (inactive). Further, the inhibition in [7] is 10.9% (inactive); in test [10] it was -5.36% (inactive); in [14], 8% (inactive). The superoxide response (% of plate) in [8] is 99.6% (inactive). Moreover, in test [9], the aptamer binding inhibition is -1% (inactive). Moreover, the response in [11] is 0.9% (inactive). In test [12], the binding (% of control) was 102% (inactive). Also, in test [13], the efflux inhibition (fraction of control) is -0.2 (inactive). Moreover, in [15], the differentiation response is -18% (inactive).
On to `CN=C1c2cc3cc(OC)ccc3n2CCN1C`, for which the percent of DMSO control GFP in [1] was 101% (inactive). The GFP response vs DMSO in test [2] is 97.9% (inactive); in test [4], 93.3% (inactive). The percent response of DMSO control in test [3] is 102% (inactive). Moreover, the GFP response, % of DMSO in test [5] is 99% (inactive). Also, the double positive events in test [6] was 62%. For the same molecule, the vesicle binding response in test [6] was 177% (inactive). Further, the inhibition in test [7] was 11.9% (inactive); in [10], 14.9% (inactive); in test [14] it was 2% (inactive). The superoxide response (% of plate) in test [8] is 103% (inactive). In test [9], the aptamer binding inhibition is 4% (inactive). Also, in test [11], the response is -2.85% (inactive). Also, the binding (% of control) in test [12] was 98.8% (inactive). Moreover, the efflux inhibition (fraction of control) in [13] was 0.1 (inactive). For the same molecule, the differentiation response in test [15] is 12.7% (inactive).
For the molecule `c1cc2c(cc1C1CCCCC1)c1c3n2CCN=C3CCC1`, in test [1], the percent of DMSO control GFP is 98.1% (inactive). Moreover, the GFP response vs DMSO was 107% (inactive) in [2] and 99.4% (inactive) in test [4]. Besides, the percent response of DMSO control in test [3] is 99.8% (inactive). Further, the GFP response, % of DMSO in test [5] is 93.1% (inactive). In [6], this molecule had a double positive events of 57.1%. Further, the vesicle binding response in test [6] was 224% (inactive). Further, the figures for the inhibition in test [7], in test [10] and in test [14] were -9.57% (inactive), -7.03% (inactive) and -1% (inactive), respectively. The superoxide response (% of plate) in [8] was 98.8% (inactive). Also, the aptamer binding inhibition in test [9] was -9% (inactive). Also, in [11], the response was -0.63% (inactive). Moreover, the binding (% of control) in test [12] was 114% (inactive). Moreover, the efflux inhibition (fraction of control) in test [13] was 0.03 (inactive). Besides, the differentiation response in test [15] was -9.89% (inactive).
As for `CC(=O)Oc1ccc(C(=O)O)cc1OC(C)=O`, the percent of DMSO control GFP in test [1] was 98% (inactive). Further, the GFP response vs DMSO in [2] is 104% (inactive); in test [4] it was 99.4% (inactive). In addition, the percent response of DMSO control in test [3] was 104% (inactive). Besides, the GFP response, % of DMSO in [5] was 98.4% (inactive). The same molecule showed a double positive events in test [6] of 59.1%. Moreover, the vesicle binding response in [6] was 164% (inactive). In addition, the figures for the inhibition in test [7], in test [10] and in test [14] were -3.04% (inactive), -6.29% (inactive) and 6% (inactive), respectively. Further, the superoxide response (% of plate) in test [8] was 98.2% (inactive). In [9], the aptamer binding inhibition was 4% (inactive). In test [11], the response is 0.26% (inactive). For the same molecule, in [12], the binding (% of control) was 105% (inactive). Moreover, the efflux inhibition (fraction of control) in test [13] was -0.01 (inactive). Further, the differentiation response in test [15] was 1.41% (inactive).
Regarding `COCCCC/C(=N\OCCN)c1ccc(C(F)(F)F)cc1`, the percent of DMSO control GFP in test [1] is 108% (inactive). Further, the GFP response vs DMSO was 108% (inactive) in [2] and 93.3% (inactive) in test [4]. Besides, in test [3], the percent response of DMSO control is 98.8% (inactive). Also, the GFP response, % of DMSO in test [5] was 105% (inactive). This molecule returned a double positive events in test [6] of 60.3%. In test [6], the vesicle binding response is 182% (inactive). Also, the inhibition in [7] was 10% (inactive); in [10], -0.39% (inactive); in test [14] it was 3% (inactive). Besides, in test [8], the superoxide response (% of plate) was 102% (inactive). For the same molecule, the aptamer binding inhibition in test [9] is -7% (inactive). Also, the response in test [11] was 1.1% (inactive). Further, in [12], the binding (% of control) was 91.7% (inactive). In [13], the efflux inhibition (fraction of control) is 0.18 (inactive). Further, the differentiation response in test [15] was 139% (active).

The values above are taken from PubChem BioAssay.
